PubChem BioAssay (NCATS)
Results filed as inconclusive are left out. Active and inactive are the calls of the source. Unless noted, calls follow the shape of the dose curve; as a rule, active = well fitted curve in the direction sought with a large enough effect; inconclusive = small, poorly fitted or top-dose-only effect, or another doubt; inactive = no such curve, though single readings can be large; an effect the other way counts as inactive or inconclusive.

How the values were obtained:
[1] = P-glycoprotein substrates identified in KB-8-5-11 adenocarcinoma cell line, qHTS therapeutic library screen (AID 1346987); also: nearly all actives have a fitted effect of over 65% in size
In short: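 P-gp-mediated resistance screen: KB-8-5-11 cells treated 72 h with compounds in dose-response. CellTiter-Glo viability.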

[2] = Natriuretic polypeptide receptor (hNpr1) antagonism - Pilot counterscreen GloSensor control cell line (AID 1347045; calls by dose curve)
In short: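 This counterscreen uses HEK293 cells expressing the GIP/pGS-40F cGMP biosensor. Compound-treated cells are challenged with 50 uM sodium nitroprusside, and the luciferase signal is compared before and after stimulation.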

[3] = molecular target: Atrial natriuretic peptide receptor 1 (Homo sapiens) (UniProt P16066); experiment: Natriuretic polypeptide receptor (hNpr1) antagonism - Pilot screen (AID 1347049; calls by dose curve;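 also: agonist-evoked cGMP luminescence read 20 min after hNppA addition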)
Atrial natriuretic peptide receptor 1 (Homo sapiens), sequence (P16066 whole entry, looked up): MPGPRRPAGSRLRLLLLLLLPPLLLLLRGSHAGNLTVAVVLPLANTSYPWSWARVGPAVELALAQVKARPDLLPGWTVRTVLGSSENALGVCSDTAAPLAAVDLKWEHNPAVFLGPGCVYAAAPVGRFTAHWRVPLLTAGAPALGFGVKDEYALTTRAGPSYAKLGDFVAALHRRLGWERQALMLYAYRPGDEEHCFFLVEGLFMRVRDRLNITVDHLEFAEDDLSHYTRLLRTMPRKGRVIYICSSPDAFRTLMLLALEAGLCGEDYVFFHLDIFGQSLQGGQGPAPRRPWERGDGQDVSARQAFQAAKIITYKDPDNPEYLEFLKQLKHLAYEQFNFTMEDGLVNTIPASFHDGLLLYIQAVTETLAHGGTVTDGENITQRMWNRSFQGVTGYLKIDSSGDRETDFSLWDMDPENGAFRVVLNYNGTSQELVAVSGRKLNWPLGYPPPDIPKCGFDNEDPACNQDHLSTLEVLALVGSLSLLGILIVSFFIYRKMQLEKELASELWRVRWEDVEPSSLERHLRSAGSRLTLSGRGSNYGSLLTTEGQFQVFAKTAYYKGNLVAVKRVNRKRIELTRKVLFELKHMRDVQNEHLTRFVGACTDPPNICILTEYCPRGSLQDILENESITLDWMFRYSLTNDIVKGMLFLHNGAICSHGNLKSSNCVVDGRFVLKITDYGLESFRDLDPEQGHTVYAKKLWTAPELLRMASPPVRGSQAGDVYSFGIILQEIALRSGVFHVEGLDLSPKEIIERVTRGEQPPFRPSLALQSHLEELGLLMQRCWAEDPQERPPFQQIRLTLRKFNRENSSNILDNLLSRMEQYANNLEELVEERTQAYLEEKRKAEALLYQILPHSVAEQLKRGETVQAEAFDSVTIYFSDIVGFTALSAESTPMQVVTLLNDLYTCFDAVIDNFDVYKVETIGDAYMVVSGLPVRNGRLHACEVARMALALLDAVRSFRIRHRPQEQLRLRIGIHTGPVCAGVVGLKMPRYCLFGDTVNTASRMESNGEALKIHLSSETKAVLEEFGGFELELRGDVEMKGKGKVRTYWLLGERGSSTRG
In short: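 HEK293 cells co-expressing hNpr1 and the GloSensor pGS-40F cGMP luciferase sensor were preloaded with 2% GloSensor reagent for 2 h. Compounds were added for 30 min at room temperature, then cells were stimulated with 0.1 nM hNppA for 20 min before luminescence readout.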

[4] = molecular target: Atrial natriuretic peptide receptor 2 (Homo sapiens) (UniProt P20594); experiment: Natriuretic polypeptide receptor (hNpr2) antagonism - Pilot subtype selectivity assay (AID 1347050; calls by dose curve)
Atrial natriuretic peptide receptor 2 (Homo sapiens), sequence (P20594 whole entry, looked up): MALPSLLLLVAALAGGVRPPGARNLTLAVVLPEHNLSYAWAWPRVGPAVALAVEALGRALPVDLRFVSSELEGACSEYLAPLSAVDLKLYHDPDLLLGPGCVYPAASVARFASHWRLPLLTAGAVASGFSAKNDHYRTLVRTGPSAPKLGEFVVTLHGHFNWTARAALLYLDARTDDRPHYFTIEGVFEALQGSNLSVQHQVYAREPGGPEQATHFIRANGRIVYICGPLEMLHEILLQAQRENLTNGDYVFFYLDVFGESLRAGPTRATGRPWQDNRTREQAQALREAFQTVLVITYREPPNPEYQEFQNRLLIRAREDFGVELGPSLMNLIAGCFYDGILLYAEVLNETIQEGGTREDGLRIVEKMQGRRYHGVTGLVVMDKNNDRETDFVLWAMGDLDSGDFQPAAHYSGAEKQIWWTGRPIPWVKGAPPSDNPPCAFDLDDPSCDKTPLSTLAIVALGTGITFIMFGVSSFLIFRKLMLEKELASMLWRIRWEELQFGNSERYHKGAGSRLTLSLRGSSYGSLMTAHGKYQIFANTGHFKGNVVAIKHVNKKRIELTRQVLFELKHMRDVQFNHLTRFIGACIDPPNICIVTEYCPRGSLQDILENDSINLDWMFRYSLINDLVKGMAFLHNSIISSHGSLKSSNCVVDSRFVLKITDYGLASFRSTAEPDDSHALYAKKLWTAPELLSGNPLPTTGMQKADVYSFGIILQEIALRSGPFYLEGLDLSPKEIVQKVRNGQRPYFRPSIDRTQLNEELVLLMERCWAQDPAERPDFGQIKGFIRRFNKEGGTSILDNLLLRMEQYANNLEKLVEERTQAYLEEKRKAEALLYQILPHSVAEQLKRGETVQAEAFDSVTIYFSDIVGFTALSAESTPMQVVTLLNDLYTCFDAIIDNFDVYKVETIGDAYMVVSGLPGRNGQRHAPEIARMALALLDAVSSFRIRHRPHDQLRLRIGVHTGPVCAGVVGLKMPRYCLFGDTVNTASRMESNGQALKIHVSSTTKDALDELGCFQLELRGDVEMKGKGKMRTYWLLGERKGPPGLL
In short: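 cGMP-sensor HEK293/hNpr2 cells; 2% GloSensor reagent 2 h RT; compounds 30 min; baseline luminescence read; 1 nM hNppC agonist 20 min RT; final luminescence read by CCD camera. Antagonism = reduced post-agonist signal.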

[5] = molecular target: T1, Tyrosine-protein phosphatase non-receptor type substrate 1 (Homo sapiens) + Leukocyte surface antigen CD47 (Homo sapiens) (UniProt P78324+Q08722); experiment: CD47-SIRPalpha protein protein interaction - LANCE assay qHTS validation (AID 1347057; active = well fitted curve in the direction sought with a large enough effect in the signal ratio, with a control signal flat, not every such curve was filed as active; the % refers to the signal ratio)
T1 sequence (P78324 whole entry, looked up): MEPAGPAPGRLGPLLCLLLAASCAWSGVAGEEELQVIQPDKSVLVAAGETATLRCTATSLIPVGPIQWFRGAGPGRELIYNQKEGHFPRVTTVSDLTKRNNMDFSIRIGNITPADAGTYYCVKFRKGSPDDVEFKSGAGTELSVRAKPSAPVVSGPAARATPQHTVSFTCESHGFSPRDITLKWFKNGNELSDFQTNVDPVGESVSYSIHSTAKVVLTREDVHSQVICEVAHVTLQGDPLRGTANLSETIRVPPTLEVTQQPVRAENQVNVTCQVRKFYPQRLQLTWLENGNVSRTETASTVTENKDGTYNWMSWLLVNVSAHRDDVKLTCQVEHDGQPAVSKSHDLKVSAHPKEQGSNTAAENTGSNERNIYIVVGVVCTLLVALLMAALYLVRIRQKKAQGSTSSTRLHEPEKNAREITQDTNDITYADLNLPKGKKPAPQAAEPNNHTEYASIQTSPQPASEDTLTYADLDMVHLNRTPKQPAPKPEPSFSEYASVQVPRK
T1 sequence (Q08722 whole entry, looked up): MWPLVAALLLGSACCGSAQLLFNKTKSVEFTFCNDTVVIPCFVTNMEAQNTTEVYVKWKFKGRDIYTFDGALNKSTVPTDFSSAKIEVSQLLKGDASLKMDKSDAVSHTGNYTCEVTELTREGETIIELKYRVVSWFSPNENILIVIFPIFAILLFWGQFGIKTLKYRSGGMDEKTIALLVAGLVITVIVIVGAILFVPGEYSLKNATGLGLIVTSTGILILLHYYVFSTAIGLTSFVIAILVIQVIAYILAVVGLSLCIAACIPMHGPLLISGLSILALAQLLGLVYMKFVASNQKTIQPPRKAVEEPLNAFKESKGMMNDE
In short: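 First, His-tagged CD47 and Eu-labelled anti-His antibody met the compound for 30 min; next, site-specifically biotinylated SIRPalpha was added for 30 min; finally streptavidin-APC was added before reading the TR-FRET ratio.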

[6] = molecular target: T1, Tyrosine-protein phosphatase non-receptor type substrate 1 (Homo sapiens) + Leukocyte surface antigen CD47 (Homo sapiens); experiment: CD47-SIRPalpha protein protein interaction - HTRF assay qHTS validation (AID 1347058; active = well fitted curve in the direction sought with a large enough effect in the signal ratio, not every such curve was filed as active; the % refers to the signal ratio)
In short: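 TR-FRET read (Ch1/Ch2 ratio) of soluble extracellular CD47 and Avi-biotinylated SIRPalpha domains in PBS pH 7.4 with 0.05% IGEPAL; 7-point compound titration. Sequential 30 min room-temperature steps; non-biotinylated SIRPalpha as control inhibitor.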

[7] = molecular target: T1, Tyrosine-protein phosphatase non-receptor type substrate 1 (Homo sapiens) + Leukocyte surface antigen CD47 (Homo sapiens); experiment: CD47-SIRPalpha protein protein interaction - Alpha assay qHTS validation (AID 1347059);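 also: bead proximity luminescence from CD47 binding SIRPalpha after compound preincubation with SIRPalpha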
In short: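 Soluble extracellular domains: Avi-tag biotinylated SIRPalpha (25 nM) preincubated 30 min RT with compound, then 6His-CD47 (12.5 nM) 30 min; Ni-NTA acceptor and streptavidin donor beads (10 ug/mL) 30 min, AlphaScreen read. PBS pH 7.4, 0.05% IGEPAL.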

[8] = molecular target: Parathyroid hormone/parathyroid hormone-related peptide receptor (Homo sapiens) (UniProt Q03431); experiment: qHTS for PTHR1 Agonists: Optimization Screen against the NCGC LOPAC library (AID 1347079);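 also: GloSensor cAMP luminescence in HEK-293 GP2 cells expressing human PTHR1 with IBMX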
Parathyroid hormone/parathyroid hormone-related peptide receptor (Homo sapiens), sequence (Q03431 whole entry, looked up): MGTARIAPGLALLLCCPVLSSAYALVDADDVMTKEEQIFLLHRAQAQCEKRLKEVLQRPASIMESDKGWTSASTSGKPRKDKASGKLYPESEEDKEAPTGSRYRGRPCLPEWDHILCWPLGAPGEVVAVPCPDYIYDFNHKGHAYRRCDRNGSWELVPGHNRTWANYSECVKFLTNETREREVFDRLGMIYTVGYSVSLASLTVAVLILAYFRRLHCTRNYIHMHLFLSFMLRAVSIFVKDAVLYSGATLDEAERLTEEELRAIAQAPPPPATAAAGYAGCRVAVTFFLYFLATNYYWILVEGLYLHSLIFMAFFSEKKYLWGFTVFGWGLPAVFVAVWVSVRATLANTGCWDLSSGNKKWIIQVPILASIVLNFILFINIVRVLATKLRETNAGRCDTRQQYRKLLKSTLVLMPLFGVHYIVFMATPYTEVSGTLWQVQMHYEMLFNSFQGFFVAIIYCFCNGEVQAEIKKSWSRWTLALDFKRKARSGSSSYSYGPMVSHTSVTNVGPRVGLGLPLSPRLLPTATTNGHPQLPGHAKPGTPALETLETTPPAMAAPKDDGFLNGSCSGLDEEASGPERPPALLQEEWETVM
In short: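 Compounds were tested across a qHTS titration. PTHR1-expressing GP2 cells report cAMP rises via GloSensor luminescence after 1 hr compound exposure at 37C with IBMX present.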

[9] = qHTS for Inhibitors of the Functional Ribonucleoprotein Complex (vRNP) of Lassa (LASV) Arenavirus: LASV Primary Screen - GLuc reporter signal (AID 1347082; calls by dose curve; tested in HEK293 reporter line; also: nearly all actives have a fitted effect of over 60% in size)
[10] = qHTS for Inhibitors of the Functional Ribonucleoprotein Complex (vRNP) of Lassa (LASV) Arenavirus: Viability assay - alamar blue signal for LASV Primary Screen (AID 1347083; calls by dose curve; tested in HEK293 reporter line; also: nearly all actives have a fitted effect of over 80% in size)
[11] = qHTS for Inhibitors of the Functional Ribonucleoprotein Complex (vRNP) of Lymphocytic Choriomeningitis Arenaviruses (LCMV): Viability assay - alamar blue signal for LCMV Primary Screen (AID 1347085; calls by dose curve; tested in HEK293 reporter line; also: nearly all actives have a fitted effect of over 80% in size)
[12] = molecular target: Nucleoprotein (Lymphocytic choriomeningitis virus (strain Armstrong)) (UniProt P09992); experiment: qHTS for Inhibitors of the Functional Ribonucleoprotein Complex (vRNP) of Lymphocytic Choriomeningitis Arenaviruses (LCMV): LCMV Primary Screen - GLuc reporter signal (AID 1347086; calls by dose curve; also: nearly all actives have a fitted effect of over 70% in size)
Nucleoprotein (Lymphocytic choriomeningitis virus (strain Armstrong)), sequence (P09992 whole entry, looked up): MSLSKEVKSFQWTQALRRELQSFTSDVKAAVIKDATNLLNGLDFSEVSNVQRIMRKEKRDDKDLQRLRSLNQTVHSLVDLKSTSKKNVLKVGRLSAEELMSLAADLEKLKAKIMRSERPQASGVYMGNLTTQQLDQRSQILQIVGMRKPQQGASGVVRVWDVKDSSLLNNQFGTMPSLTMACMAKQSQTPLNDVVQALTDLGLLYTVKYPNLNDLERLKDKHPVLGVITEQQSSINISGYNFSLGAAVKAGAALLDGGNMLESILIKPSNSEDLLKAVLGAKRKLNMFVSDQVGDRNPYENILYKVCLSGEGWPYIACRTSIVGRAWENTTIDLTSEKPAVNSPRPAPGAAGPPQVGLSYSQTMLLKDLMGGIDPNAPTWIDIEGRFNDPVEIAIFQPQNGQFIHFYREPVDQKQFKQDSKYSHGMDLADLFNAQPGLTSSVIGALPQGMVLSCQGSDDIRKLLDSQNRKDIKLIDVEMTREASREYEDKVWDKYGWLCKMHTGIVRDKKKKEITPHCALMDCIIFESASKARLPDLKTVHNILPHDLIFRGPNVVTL

[13] = qHTS of pediatric cancer cell lines to identify multiple opportunities for drug repurposing: Primary screen for TC32 cells (AID 1347089); also: nearly all actives have a fitted effect of over 60% in size
In short: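 In the primary qHTS, MIPE compounds were tested at 11 concentrations (0.78 nM to 46 µM) and NPC compounds at 8 (0.59 nM to 46 µM) on TC32 cells for 48 h. CellTiter-Glo luminescence gave viability.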

[14] = qHTS of pediatric cancer cell lines to identify multiple opportunities for drug repurposing: Primary screen for SJ-GBM2 cells (AID 1347091)
In short: (§1)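 Eight- or eleven-point concentration series, 48 h treatment at 37 degrees C in growth media; readout CellTiter-Glo luminescence. Potency and efficacy were taken from the concentration-response curves.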

[15] = qHTS of pediatric cancer cell lines to identify multiple opportunities for drug repurposing: Primary screen for A673 cells (AID 1347092); also: nearly all actives have a fitted effect of over 45% in size
In short: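 48 h compound exposure, A673, 500-1,000 cells/well, 37 degrees C/5% CO2. MIPE: 11-point, 0.78 nM-46 µM; NPC: 8-point, 0.59 nM-46 µM (final). Readout CellTiter-Glo luminescence after 15 min RT.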

[16] = P-glycoprotein substrates identified in KB-3-1 adenocarcinoma cell line, qHTS therapeutic library screen (AID 1346986); settings: KB-3-1 parental cells viability, CellTiter-Glo, 72 h; at 44.5 µM (top of the series) unless noted; also: nearly all actives have a fitted effect of over 60% in size
In short: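 KB-3-1 parental cells and P-gp-overexpressing KB-8-5-11 (colchicine omitted during assay) plated at 500 cells/well, dosed in dose-response, incubated 72 h at 37 degree C. CellTiter-Glo luminescence read; KB-8-5-11 also tested with tariquidar.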

[17] = NS1 protein of Zika virus - qHTS assay to identify small molecule inhibitors in human HEK 293 cells (AID 1347053); also: nearly all actives have a fitted effect of over 55% in size
In short: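 HEK 293 cells, seeded 20 h at 37 C, were pretreated with compound 1 h, then infected with ZIKV MR766 (MOI = 0.5) for 24 h. NS1 was read by TR-FRET with two anti-NS1 antibodies, normalized to uninfected and infected wells.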

[18] = qHTS of pediatric cancer cell lines to identify multiple opportunities for drug repurposing: Primary screen for DAOY cells (AID 1347090); also: nearly all actives have a fitted effect of over 55% in size
In short: as §1

[19] = qHTS of pediatric cancer cell lines to identify multiple opportunities for drug repurposing: Primary screen for SK-N-MC cells (AID 1347093)
In short: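 Metabolically active cells were quantified by ATP-dependent luminescence (CellTiter-Glo, 15 min at room temperature) following 48 h treatment. Cells had been plated at 500-1,000 per well and settled for 5 h beforehand.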

Measured: Potency

CC(C)(C)NCC(O)c1ccccc1Cl (configuration not stated)
not listed: [16] | [17] | [18] | [19]
inactive: all other assays above

Nc1ccn(C[C@@H](CO)OCP(=O)(O)O)c(=O)n1
inactive: [16] inactive [at 17.4 µM] | [1] | [9] | [10] | [11] | [12]

C[N+]1(CCF)[C@@H]2CC[C@H]1CC(OC(=O)C(O)(c1ccccc1)c1ccccc1)C2 (some centres not stated)
inactive: [1] | [17] | [9] | [10] | [11] | [12] | [13] | [18] | [14] | [15]

CC(=O)OCC1=C(C(=O)O)N2C(=O)[C@@H](N)[C@H]2SC1
not listed: [2] | [3] | [4] | [5] | [6] | [7] | [8] | [19]
inactive: all other assays above

COc1cc(OC)c(OC)cc1C=O
inactive: [1] | [17] | [9] | [10] | [11] | [12] | [13] | [18] | [14] | [15]

COc1ccc2c(c1OC)C(=O)O[C@H]2[C@@H]1c2cc3c(cc2CCN1C)OCO3
not listed: [16] | [18] | [19]
inactive: all other assays above

CN1CC[C@]23c4c5ccc(O)c4O[C@H]2[C@@H](O)C=C[C@H]3[C@H]1C5
inactive: [1] | [17] | [9] | [10] | [11] | [12] | [13] | [18] | [14]

CC(C)[C@H]1C(=O)N2CCC[C@H]2[C@]2(O)O[C@](NC(=O)[C@@H]3C[C@@H]4c5cccc6[nH]cc(c56)C[C@H]4N(C)C3)(C(C)C)C(=O)N12
inactive: [1]

CCOC(=O)CC(SP(=S)(OC)OC)C(=O)OCC (configuration not stated)
inactive: [1] | [17] | [9] | [10] | [11] | [12] | [13] | [18] | [14] | [15]

CCC1(c2ccc(N)cc2)CCC(=O)NC1=O (configuration not stated)
not listed: [16] | [17]
inactive: all other assays above

Oc1ccc(Cl)cc1
inactive: [1] | [17] | [9] | [10] | [11] | [12] | [13] | [18] | [14] | [15]

COc1ccc2c(c1)C13CCCC[C@@H]1C(C2)N(C)CC3 (some centres not stated)
inactive: [1]

O=C1Nc2ccc(Cl)cc2C(c2ccccc2Cl)=NC1O (configuration not stated)
inactive: [1]
